The whole screen tested about 330,000 compounds, of which about 10,000 (3%) were called active. Only a selection was taken, and actives are over-represented in it overall. Values without a mark were called inactive.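 The calls were made as follows: active = inhibition of at least 50% at 8 µM in the primary screen; inactive = the rest.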

Protein Mdm4 (Homo sapiens) + E3 ubiquitin-protein ligase Mdm2 (Homo sapiens), sequence (O15151 whole entry, looked up): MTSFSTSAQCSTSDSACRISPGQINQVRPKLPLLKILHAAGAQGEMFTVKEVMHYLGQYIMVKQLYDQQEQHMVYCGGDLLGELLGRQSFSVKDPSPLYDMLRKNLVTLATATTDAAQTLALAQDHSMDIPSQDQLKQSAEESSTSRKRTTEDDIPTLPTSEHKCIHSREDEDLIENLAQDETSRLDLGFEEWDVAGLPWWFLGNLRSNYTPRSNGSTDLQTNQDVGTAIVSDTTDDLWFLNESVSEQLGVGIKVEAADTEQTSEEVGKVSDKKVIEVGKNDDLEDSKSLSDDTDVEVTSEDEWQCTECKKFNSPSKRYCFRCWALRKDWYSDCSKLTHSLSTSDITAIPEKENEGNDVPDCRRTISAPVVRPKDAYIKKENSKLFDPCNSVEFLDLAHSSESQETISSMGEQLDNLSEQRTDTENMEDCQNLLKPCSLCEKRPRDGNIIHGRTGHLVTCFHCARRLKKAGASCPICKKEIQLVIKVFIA
Protein Mdm4 (Homo sapiens) + E3 ubiquitin-protein ligase Mdm2 (Homo sapiens), sequence (Q00987 whole entry, looked up): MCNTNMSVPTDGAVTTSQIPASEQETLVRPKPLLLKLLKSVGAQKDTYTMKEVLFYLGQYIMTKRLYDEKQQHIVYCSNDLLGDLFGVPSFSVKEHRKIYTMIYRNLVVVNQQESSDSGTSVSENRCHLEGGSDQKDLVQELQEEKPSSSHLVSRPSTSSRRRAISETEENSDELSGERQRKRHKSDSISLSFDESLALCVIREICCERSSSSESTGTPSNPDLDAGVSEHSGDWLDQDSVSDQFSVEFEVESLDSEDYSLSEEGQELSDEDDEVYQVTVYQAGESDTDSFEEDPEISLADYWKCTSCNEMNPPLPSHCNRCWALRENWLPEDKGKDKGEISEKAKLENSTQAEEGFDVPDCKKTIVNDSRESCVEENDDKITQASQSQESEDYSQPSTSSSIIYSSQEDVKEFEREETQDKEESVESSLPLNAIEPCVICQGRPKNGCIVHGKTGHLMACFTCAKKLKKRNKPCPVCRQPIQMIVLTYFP

This test has as its target Protein Mdm4 (Homo sapiens) + E3 ubiquitin-protein ligase Mdm2 (Homo sapiens) (UniProt O15151+Q00987). As to the kind of experiment: inhibitors of human Mdm2-MdmX association, primary screen, cell-based, luminescence, split luciferase, SaOS-2, uHTS (AID 485346). The note with it: SaOS-2 split-luciferase Mdm2/MdmX complementation, at 8 µM, active compounds read high.
Take `Nc1nonc1-n1nnc(C(=O)N/N=C/c2ccccc2O)c1CN1CCCC1`: the inhibition is 52.8% (active).

For `O=C(Nc1ccncc1)c1c(F)cccc1F`, the inhibition was 52.1% (active). As to `Cc1nnc2n1N=C(c1ccccc1)CS2`, the inhibition is 17.5%. The result for `Cc1cccc(NC(=S)NCCN(C2CCCCC2)C2CCCC2)c1` reads 44.3%. The result for `COc1ccc(-c2cc(C(=O)N(C)Cc3ccc(OC)c(OC)c3OC)c3ccccc3n2)cc1OC` reads 63.2% (active); that for `C/C=C/C=C/C(=O)OCC(=O)Nc1ccc(Cl)cc1`, 23.8%. As for `Cc1cc(-c2csc(N)n2)c(C)n1-c1ccccc1`, the inhibition was 9.07%. Consider `COC(=O)Cc1[nH]n(-c2nc3ccccc3s2)c(=O)c1C(C)=Nc1ccc(OC)cc1`, for which the inhibition was 77.3% (active). The value for `CC(C)(C)n1nnc(CCc2nnn(C(C)(C)C)n2)n1` was 13.5%.

Take `Cc1cc(NC(=O)CSc2nc(C(C)C)nc3sc4c(c23)CCC(C)C4)no1` (stereo not given): the inhibition is 48.9%. Regarding `COc1ccc2sc(-c3ccc(S(C)(=O)=O)cc3)c(-c3ccc(C(N)=O)cc3)c2c1`, the inhibition was 12%. In the case of `CCOC(=O)c1cnn(Cc2ccccc2Cl)c1N`, the inhibition is -23.4%. `CCCC(=O)NC(C)C(c1cccs1)N1CCN(c2ccccc2)CC1` (stereo not given): the inhibition was 18.2%.

For `CC1CCN(C(=O)CCc2nnc3ccc(NCc4ccco4)nn23)CC1`, the inhibition is 22.2%. Turning to `CN(C)CCCN(C(=O)c1ccc(S(=O)(=O)N2CCCCCC2)cc1)c1nc2ccc(Br)cc2s1`, the inhibition is 70.8% (active). In the case of `CCC1CCCCN1CCCNC(=O)Cn1nc(-c2ccccc2)ccc1=O` (stereo not given), the inhibition is 5.14%. Turning to `CN(C)CCN(C(=O)CN1C(=O)c2ccccc2C1=O)c1nc2cc3c(cc2s1)OCCO3`, the inhibition was -9.56%.

For the compound `COc1ccc(OC)c(C2C3=C(N=c4s/c(=C\c5cccc(O)c5)c(=O)n42)c2ccccc2CC3)c1` (stereo not given), the inhibition is 79.2% (active). As to `O=C(N/N=C/c1cc2c(cc1Br)OCO2)C1COc2ccccc2O1` (stereo not given), the inhibition was 3.36%. With `CC(=O)NNc1cc(=O)c2c(=O)n(C)c(=O)n(C)c2[nH]1`, the inhibition was -7.44%. The result for `COc1ccc(C(CCN(Cc2ccc(OC)c(OC)c2)C(=O)CCl)c2ccccc2)cc1` (stereo not given) reads 100% (active); that for `COC(=O)c1ccc(NC(=O)c2ccccc2NS(=O)(=O)c2ccccc2)cc1`, 36.9%. Take `CCOc1cc(NC(=S)NCCCN(C)C)c(OCC)cc1NC(=O)C1CC1`: the inhibition was 3.9%. Turning to `COc1ccc(-c2cc(C(=O)N(C)CC(=O)Nc3ccccc3Cl)c3ccccc3n2)cc1OC`, the inhibition was 54.1% (active). With `COC(=O)c1ccc(/C=N/OCC(=O)Nc2cc(F)ccc2F)cc1`, the inhibition was -13.4%. As to `O=C(NCc1ccccc1CN1CCCC1)C1CCN(S(=O)(=O)c2ccc(Cl)cc2)CC1`, the inhibition was 3.2%. As to `NC(=O)C1(C(N)=O)OC1c1ccc(Cl)cc1Cl` (stereo not given), the inhibition is 20.9%. As for `CCOC(=O)/C(C#N)=C\c1c(C)cc(C)c(COC(C)=O)c1C`, the inhibition is 14.2%. Take `CCC1(CC)NC(=O)N(CC(=O)OCC(=O)c2cc(C)c(C)cc2C)C1=O`: the inhibition was 22.7%.

With `O=C(COC(=O)C1CC2C=CC1C2)Nc1ccccc1` (stereo not given), the inhibition was -11.4%.

Consider `COc1ccc(C(C#N)N2N=C(C)CC2(C)C)cc1` (stereo not given), for which the inhibition is -22.4%. `Cc1cc(C)nc(S/C=C/C(=O)c2ccccc2)n1`: the inhibition was 65.8% (active). On to `CN(C)c1ccc(-c2nnc(-c3cccnc3)o2)cc1`, for which the inhibition was -90.9%. As to `CCN(CC)CCCNC(=O)CCc1ccccc1`, the inhibition is 27.2%. Take `O=c1oc2ccccc2cc1-c1cn(-c2ccccc2)c(=S)[nH]1`: the inhibition was 88.3% (active).

Turning to `O=C(Nc1cccc(C(F)(F)F)c1)c1ccc(N2CCNCC2)c([N+](=O)[O-])c1`, the inhibition is 52.8% (active). The value for `COc1ccc(C2CC(=O)Oc3ccc(C(C)(C)C)cc32)cc1` (stereo not given) was 21.6%. `Cc1nnc(N/N=C/c2ccccn2)[nH]c1=O`: the inhibition was 78.6% (active). Take `COc1ccccc1C(=O)NC(=O)COC(=O)C1CC1`: the inhibition is -22.8%.

In the case of `COc1ccc(/C=N/Nc2cc(N3CCOCC3)nc(C)n2)c(OC)c1`, the inhibition was 19.1%. The result for `CN1CCC(N(C)S(=O)(=O)c2ccc(NC(=O)c3cccc(C#N)c3)cc2)CC1` reads -11.1%. The value for `Cc1ccc(C(=O)NNC(=O)c2ccc3c(c2)OCCO3)cc1` was -59.9%; that for `O=C1CCC/C=C/C[C@@H](CC(=O)N(CCO)Cc2ccccc2)C(=O)NC[C@H](c2ccccc2)O1` was -21.8%; that for `Cc1noc(C)c1CCC(=O)N1CCCC(CO)(Cc2ccccc2)C1` (stereo not given) was -31.3%. With `CCC(=O)NCc1cc(-c2nn(C)c(=O)c3ccccc23)ccc1OC`, the inhibition is 20.9%. `N#Cc1ccc(Oc2ccc(C(F)(F)F)cc2NC(=O)c2ccc(F)cc2)cc1`: the inhibition was 9.08%.

With `COC(=O)c1ccc(Oc2nc(NC(C)C)nc(SC)n2)cc1`, the inhibition was 22.5%. As to `Cc1ccc(C)c(-n2nnnc2SCC(=O)c2c(N)n(C)c(=O)n(C)c2=O)c1`, the inhibition is 24.7%. As to `COc1cc(C(C)=O)ccc1OC(C)C(=O)Nc1ccc(S(=O)(=O)N2CCCC2)cc1` (stereo not given), the inhibition was 9.67%.

Consider `Brc1ccccc1/C=N/Nc1nc2ccccc2o1`, for which the inhibition is 36.2%. In the case of `Cc1ccccc1NC(=O)NNC(=O)OC(C)(C)C`, the inhibition is 20.7%. Regarding `N#Cc1cccc(CSc2ncnc(N)n2)c1`, the inhibition is 7.81%.

Take `CCOc1cc2[nH]c(=S)n(Cc3ccc(C(=O)N4CCN(C)CC4)cc3)c(=O)c2cc1OCC`: the inhibition is 91.7% (active). With `Cc1ccc(Cc2cnc(NC(=O)/C(C#N)=C/c3ccc(-c4cccc([N+](=O)[O-])c4)o3)s2)cc1`, the inhibition was 97.9% (active).

Turning to `COc1ccc(CC(NC(C)=O)C(=O)NC2CCN(C(=O)c3ccc(Cl)cc3)CC2)cc1` (stereo not given), the inhibition is 7.62%.

`CCC(C)Cn1c(O)cc2nn(-c3nc4ccccc4s3)c(=O)c-2c1C` (stereo not given): the inhibition is 39.4%. As for `O=C(CN1CCN(S(=O)(=O)c2ccc3ccccc3c2)CC1)NC(=O)NC1CCCCC1`, the inhibition was 40.4%.

With `CCCN(CCC)c1c([N+](=O)[O-])c(=O)oc2ccccc12`, the inhibition is -1.56%. The value for `Cc1ccc(C(=O)Nc2nnc(-c3ccncc3)s2)o1` was -5.65%. As to `Nc1nc(CC(=O)CSc2ccc(Cl)cc2)nc(Nc2ccc(F)cc2)n1`, the inhibition is 81% (active).

On to `CN1CCN(c2ccc(S(=O)(=O)N3CCCCC3)cc2NC(=O)Cc2ccccc2F)CC1`, for which the inhibition is 9.14%. The value for `Cc1ccc(S(=O)(=O)NCC(=O)Nc2ccc3c(c2)OCCO3)cc1` was 10%; that for `N#CCC(=O)N/N=C/c1cn(Cc2ccc3ccccc3c2)c2ccccc12` was 67.9% (active).

Consider `CC(OC(=O)c1ccc(-n2cnnn2)cc1)C(=O)NCc1ccccc1` (stereo not given), for which the inhibition was 8.29%.

Consider `CN1CCc2ccccc2C1Cc1ccccc1NC(=O)c1sc2ccccc2c1Cl` (stereo not given), for which the inhibition is 12.4%. As to `COc1ccc(-c2nc3n(c(=O)c2C#N)CCS3)c(OC)c1`, the inhibition was 1.98%. For the compound `O=C(c1cc(=O)c2ccccc2o1)N1CCN(c2ccccc2)CC1`, the inhibition is 17.2%.

`CCOC(=O)Nc1ccc2c(c1)N(C(=O)CCN1CCN(CCO)CC1)c1ccccc1CC2`: the inhibition is -8.36%. Regarding `CCCN=C1N(C)C[C@@H]2[C@@H]3C(=O)N(Cc4ccccc4)C(=O)[C@@H]3[C@](C)(C(=O)OC)N12`, the inhibition is -2.26%. In the case of `CN(C(=O)CCN1C(=O)/C(=C/c2ccccc2F)SC1=S)C1CCS(=O)(=O)C1` (stereo not given), the inhibition is 24.9%. For the compound `CCOC(=O)c1ccc(NC(=O)CCn2c(=O)oc3ccccc32)cc1`, the inhibition is 8.91%. The result for `CCN([C@H](CO)C(C)C)S(=O)(=O)c1ccccc1Br` reads 33.9%; that for `C=CCSc1nnc(NC(=O)c2ccc(NC(C)=O)cc2)s1`, -18.8%. Regarding `Cc1c(NC(=O)CSc2nnnn2-c2ccc(C(=O)O)cc2)c(=O)n(-c2ccccc2)n1C`, the inhibition was 11%.

As to `Nc1nnc2c(C(F)(F)F)nc3ccccc3n12`, the inhibition was -2.03%. Take `CCN(C(=O)COC(=O)CCOc1cccc(C)c1)c1c(N)n(Cc2ccccc2)c(=O)[nH]c1=O`: the inhibition is -15.7%. The value for `COC(=O)c1ccccc1NC(=O)CSc1nnnn1C` was -3.43%. For the compound `COc1ccc(CS(=O)/C(Cl)=C(/Cl)C(=O)Nc2ccc(OC)nc2)cc1` (stereo not given), the inhibition is 97.2% (active). Consider `O=C(NCc1cccnc1)c1ccccc1NC(=O)c1c(F)cccc1F`, for which the inhibition was 12.2%. For the compound `CC[C@]12c3[nH]c4ccc(Cl)cc4c3CCN1C(=O)[C@@H](CC(=O)NCCCOC)C[C@@H]2C(=O)N1CCN(C(=O)c2ccco2)CC1`, the inhibition is 2.9%. As for `COc1cccc(OC)c1C(=O)Nc1ccc2c(c1)n(C)c(=O)n2C`, the inhibition was 6.22%. As to `O=C(CN1C(=O)/C(=C\c2ccccc2F)SC1=S)Nc1nc2ccccc2s1`, the inhibition was -22.4%.

`Cc1cc(NC(=O)/C=C/C(=O)N(CC(=O)NC2CCCC2)c2ccc(F)cc2)no1`: the inhibition is -19.5%. As for `Cc1cc(C(=O)N/N=C\C(Br)=C\c2ccccc2)c(C)o1`, the inhibition is -18.5%. Consider `COc1ccc(C(=O)Nc2ncc3c(n2)-c2ccccc2CC3)cc1`, for which the inhibition is 22.2%. The result for `CC(Oc1ccc(F)cc1)C(=O)Nc1cc(S(=O)(=O)N2CCOCC2)ccc1N1CCN(C)CC1` (stereo not given) reads 13.7%; that for `COc1ccc(C(=O)/C=C/Nc2ccccn2)cc1`, 56.3% (active). The value for `CC(=O)Nc1ccc(CN2CCN(Cc3ccc(F)c(F)c3)C(CCO)C2)cc1` (stereo not given) was -4.68%. In the case of `COc1cccc(CNc2nc(C(F)(F)F)nc3ccccc23)c1`, the inhibition was 31.6%.

For `CCOc1ccccc1N1CCN(C(=O)COc2ccc3c(C)cc(=O)oc3c2)CC1`, the inhibition is 18.6%.

The values above are taken from PubChem BioAssay AID485346 (Sanford-Burnham Center for Chemical Genomics, 2010).
